Source: PubChem BioAssay
A selection: hits, their analogues and other compounds. The true share with any hit is near 2.4%.
D2 ag-1: human D2 receptor agonism in beta-arrestin assay | AID 624465 | activation, % (no concentration beside the values) | P14416 | DiscoveRx PathHunter D2 beta-arrestin, luminescence, 90 min; 100% = 57 uM dopamine signal | 360,000 tested, 0.084% active; in the data active = activation above about 40%; inconclusive = between about 15% and that limit
Target sequence (P14416 whole entry, looked up): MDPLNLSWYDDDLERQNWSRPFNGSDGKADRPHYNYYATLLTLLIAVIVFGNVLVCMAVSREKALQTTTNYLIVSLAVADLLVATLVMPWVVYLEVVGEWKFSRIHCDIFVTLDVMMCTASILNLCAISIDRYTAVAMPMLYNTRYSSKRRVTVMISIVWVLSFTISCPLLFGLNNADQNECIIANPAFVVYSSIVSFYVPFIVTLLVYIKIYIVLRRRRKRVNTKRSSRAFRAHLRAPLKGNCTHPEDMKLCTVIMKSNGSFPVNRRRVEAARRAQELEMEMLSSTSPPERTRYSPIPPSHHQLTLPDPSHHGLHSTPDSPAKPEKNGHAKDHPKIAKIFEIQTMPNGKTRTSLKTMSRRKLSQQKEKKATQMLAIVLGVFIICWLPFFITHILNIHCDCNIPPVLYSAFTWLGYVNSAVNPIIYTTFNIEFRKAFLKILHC
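Agonist mode: compounds alone added to overnight-plated D2 PathHunter cells for 90 min at 37 C, with 57 uM final dopamine (EC100) defining full response. Beta-arrestin recruitment detected by chemiluminescent reagent, read after 1 h at ambient temperature.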
D2 PAM-1: human D2 receptor positive allosteric modulation; DiscoveRx D2 beta-arrestin cells, luminescence, 90 min; 100% = 57 uM dopamine signal; potentiation, % (no concentration beside the values); 360,000 tested, 0.23% active; AID 624464; in the data active = potentiation above about 50%; inconclusive = mostly about 30% to 49%
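PathHunter D2 cells, attached overnight at 37 deg C, received compound in DMSO plus dopamine at EC20 (50 nM final) for 90 min at 37 deg C. Beta-arrestin recruitment was read as luminescence after 1 h with detection reagent at ambient temperature.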
D2 PAM-2: D2 dopamine receptor (human) potentiation; 340,000 tested, 0.34% active; potentiation, % at 10 µM; AID 485347; HEK293 T-REx D2, calcium flux, EC20 dopamine potentiation;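 active = potentiation over 3 SD above the plate norm, cut at about 30% in these data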
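Tetracycline-induced HEK293 T-REx cells force-coupled to calcium signalling expressed D2; compounds were pin-added after a 10 s baseline, read kinetically 180 s, then an EC20 dopamine challenge followed with a further 180 s calcium read.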
D2 ag-2: D2 dopamine receptor (human) agonism | P14416 | AID 485358 | activation, % at 2 µM | 340,000 tested, 0.53% active | HEK293 T-REx D2 cells, calcium flux agonist mode;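 active = activation over 3 SD above normal in the single-dose calcium agonist read, cut at about 30% in these data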
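Agonism scored from kinetic calcium signal (1 read/sec, 180 s) following compound pin transfer, after a 10 s baseline. Cells: HEK293 Trex line expressing inducible D2 receptor coupled to calcium, dye-loaded after overnight culture at 30 C.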
D2 antag: antagonizes the human D2 dopamine receptor | P14416 | HEK293 TREx D2 cells, calcium flux, dopamine EC80 | inhibition, % at 10 µM | 340,000 tested, 2% active | AID 485344; in the data active = inhibition above about 30%; inactive = below that, where a call was filed
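Calcium mobilization kinetics were recorded at 1 s intervals in tetracycline-induced HEK293 T-REx D2 cells, first for 180 s after compound addition and then 180 s after EC80 dopamine.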
D3 arrestin ag: D3 receptor agonism confirmed, beta-arrestin readout | shares compounds with D2 ag-2 | DiscoveRx D3 beta-arrestin cells, luminescence, 90 min | Potency, µM (series often up to 76.9 µM), usual class: activators | 2,300 tested, 4% active | AID 720506; also: nearly all actives have a fitted effect of over 70% in size
D2 ag-3: counter-screen for D3 agonists: human D2 dopamine receptor agonism; AID 720507; Potency, µM (series often up to 76.9 µM), actives largely listed as activators; DiscoveRx PathHunter D2 beta-arrestin, luminescence, 90 min; response scale: percent relative to full dopamine signal; shares compounds with D2 ag-2; 2,300 tested, 5.9% active; also: nearly all actives have a fitted effect of over 70% in size
Numbers stand for hits; - = inactive; ? = inconclusive; . = no result shown; ! = a repeat was not active. Unless noted, calls follow the shape of the dose curve; as a rule, active = well fitted activation curve with a large enough effect; inconclusive = small, poorly fitted or top-dose-only effect; inactive = flat fitted curve, though single readings scatter.

SMILES | D2 ag-1 | D2 PAM-1 | D2 PAM-2 | D2 ag-2 | D2 antag | D3 arrestin ag | D2 ag-3
Cc1c(NC2=C(Cl)C(=O)N(c3ccccc3Cl)C2=O)c(=O)n(-c2ccccc2)n1C | - | - | - | 44 | - | - | -
Cc1cc(=O)[nH]c(N2CCN(Cc3ccccc3)CC2)n1 | - | - | - | 40 | - | - | -
COC(=O)c1cccc(NC(=O)c2nsc3ccccc23)c1 | . | . | . | - | . | . | .
CCN(CC)Cc1nc2c(c(=O)[nH]1)C1(CCCCC1)Cc1ccccc1-2 | - | - | - | - | - | . | .
COc1ccc([N+](=O)[O-])cc1NCc1cccnc1 | - | - | - | - | - | . | .
Cc1ccc(CSCC(=O)N2CCN(Cc3ccc4c(c3)OCO4)CC2)cc1 | - | - | - | 45.0 | - | - | -
COc1cc(CNc2ncnc3c2ncn3[C@H]2CN(Cc3ccc(Cl)cc3)C[C@@H](CO)O2)cc(OC)c1OC | ? | - | . | . | . | . | .
OC(COCc1ccccc1)CN1CCN(c2ccccc2)CC1 (stereo not drawn) | - | - | - | 86 | 86 | ? | ?
CSCC[C@H](NC(=O)C1CCN(S(=O)(=O)c2ccc(C)cc2)CC1)C(=O)NC1CCS(=O)(=O)C1 (stereo partly drawn) | - | - | - | 53 | - | - | -
COc1cc2ccccc2nn1 | - | - | - | - | - | . | .
COc1ccc(OC)c(C2C3CN(C(C)C)CC=C3C(C#N)=C(N)C2(C#N)C#N)c1 (stereo not drawn) | - | - | - | - | - | . | .
Cn1c(CCN2CCCC2)nc2cc(NS(=O)(=O)c3ccc(Cl)cc3)ccc21 | - | - | - | - | - | . | .
CC(=O)c1cc2c(C)c(C(=O)c3ccccc3)oc2cc1O | - | - | - | 35.6 | - | - | -
CC1(NC(=S)Nc2ccc3ccccc3c2)CCS(=O)(=O)C1 (stereo not drawn) | - | - | - | - | 37 | - | -
CC1=NN(C(N)=S)C(=O)C1N=Nc1ccccc1C(=O)O (stereo not drawn) | - | - | . | . | . | - | -
COCCNC(=O)c1ccc(CS(=O)(=O)c2ccccc2OC)o1 | - | - | - | - | - | . | .
O=C(CCN1CCCC1Cc1ccccc1)c1ccc2c(c1)OCCO2 (stereo not drawn) | - | - | - | 82 | 109 | ? | ?
C=CCn1c(SCC(=O)c2ccc(O)c(O)c2)nnc1-c1cccc(OC)c1 | - | - | - | 40.7 | - | - | -
CCN1CCc2c(sc(NC(=S)NC(=O)c3ccco3)c2C(N)=O)C1 | - | - | - | 30 | - | - | -
O=C(C[n+]1cc(-c2ccccc2)n2c1CCC2)N1c2ccccc2Sc2ccccc21 | - | - | - | 64 | 37 | - | -
Brc1cccc(OCCN2CCc3ccccc3C2)c1 | - | - | - | 52 | 96 | - | -
Cc1ccc(S(=O)(=O)N2CCOCC2)cc1NC(=O)CNCC1CCCCC1 | ? | - | - | 53 | 50 | ? | ?
Cc1ccc(NC(=O)C[n+]2cc(-c3ccccc3)n3c2CCC3)c(C)c1 | - | - | - | 81 | 65 | - | -
CCCN(CCC)CCCNS(=O)(=O)c1cc(Br)cc2c1N(C(C)=O)CC2 | - | - | - | 59 | - | - | -
O=C(Nc1ccnn1C1CCN(Cc2cc3ccccc3[nH]2)CC1)C1CCOC1 (stereo not drawn) | . | . | - | 42 | - | - | -
SMILES | D2 ag-1 | D2 PAM-1 | D2 PAM-2 | D2 ag-2 | D2 antag | D3 arrestin ag | D2 ag-3
CN(CCNC(=O)C1CCC(=O)N(Cc2ccc(Cl)cc2)C1)CCc1ccccc1 (stereo not drawn) | - | - | - | 45 | - | - | -
CC(=O)Nc1ccc(S(=O)(=O)NCCC(=O)NCCOc2ccccc2)cc1 | - | - | - | - | - | - | -
COc1cccc(N2CCN(Cc3cccnc3)CC2)c1 | - | - | - | - | - | . | .
COC(=O)CSc1nnc(CCc2ccccc2)n1C | - | - | - | - | - | . | .
CC(Sc1nnc(-c2cccnc2)n1N)C(=O)NCCC1=CCCCC1 (stereo not drawn) | - | - | - | 47 | - | - | -
CCCN(CCC)CCCNC(=O)CC(C(=O)N1CCc2ccccc21)n1ccnc1 (stereo not drawn) | - | - | - | - | - | - | -
CN(C)S(=O)(=O)c1ccc(NC(=O)/C=C/c2ccccc2Cl)cc1 | ? | - | - | - | - | ? | -
CCCn1c(C2CCCN2c2nc(-c3cccc(Br)c3)cs2)nc2cc(Cl)c(Cl)cc21 (stereo not drawn) | - | - | - | 40 | - | - | -
O=C(C1CC1)N1CCc2cc(Br)cc(S(=O)(=O)N3CCOCC3)c21 | - | - | . | . | . | . | .
CC(C)CCNC(=O)c1cc(-c2cccnc2)nc2ccc(S(=O)(=O)N3CCC(C)CC3)cc12 | . | . | - | - | . | . | .
O=C(NCC(=O)N1CCCC(C(F)(F)F)C1)c1cccs1 (stereo not drawn) | - | - | . | . | . | . | .
O=C(NCc1ccccc1)c1cnc2sc(N3CCCC3)nn2c1=O | . | . | - | - | . | . | .
O=C(CC1NCCc2ccccc21)Nc1ccccc1Cl (stereo not drawn) | - | - | - | - | - | - | -
CCc1ccc(-n2nc(C)c3c(C)cc(=O)n(CC(=O)Nc4cc(C)ccc4C)c32)cc1 | . | . | - | . | . | . | .
c1ccc(-c2ccc(CN3CCN(c4ncccn4)CC3)cc2)cc1 | ? | - | - | 79 | 118 | ? | ?
Cc1ccc(Nc2nc(N)c([N+](=O)[O-])c(N3CCOCC3)n2)cc1C | - | - | - | - | - | . | .
O=C(NCCN1CCN(c2ccccc2Cl)CC1)Nc1ccccc1 | - | - | - | 67 | 52 | - | -
Cc1ccc(C(=O)/C=C/Nc2ccc(S(=O)(=O)Nc3cc(C)nc(C)n3)cc2)cc1 | - | - | - | - | - | - | -
Cn1cc(S(=O)(=O)c2ccc(Cl)cc2)c(=O)c2cc(F)c(N3CCCCCC3)cc21 | . | . | - | - | . | . | .
Cc1ccc(/C=N/c2sc3c(c2C#N)CCCCC3)o1 | - | - | . | . | . | ? | -
COc1ccc(NC(=O)CCN2CCN(c3ccccc3F)CC2)c(OC)c1 | 49 | - | - | 90 | 86 | ? | ?
CC(C)CNC(=O)CN(C1CCCCC1)S(=O)(=O)c1ccccc1 | - | - | - | - | - | - | -
CC(C)c1nnc(NC(=O)c2cc3cc(Br)ccc3oc2=O)s1 | - | - | - | - | - | - | -
CCCCN(C)CCCNC(=O)CC1Oc2ccccc2NC1=O (stereo not drawn) | - | - | - | 85 | 62 | ? | ?
Cc1ccc(-c2cc(C(=O)Nc3c(C(=O)c4ccc(C)c(F)c4)oc4ccccc34)no2)cc1 | . | . | - | - | . | . | .
CC[n+]1c(-c2ccccc2)csc1Nc1c(C)n(C)n(-c2ccccc2)c1=O | - | - | - | 50 | - | - | -
